These results are taken from ChEMBL document CHEMBL1157539, “Thousands of chemical starting points for antimalarial lead identification” (Nature, 2010).

What is called Inhibition is how much of the control response was suppressed. Low readings indicate a weak effect, high ones a strong effect.

What all share (type): functional
Assay [1] concerns Plasmodium falciparum. In words: GSK_TCMDC: Inhibition of Plasmodium falciparum 3D7 in whole red blood cells, using parasite LDH activity as an index of growth. Test compounds present at 2uM.
For assay [2], the system named is Plasmodium falciparum. Briefly: GSK_TCMDC: Inhibition of Plasmodium falciparum Dd2 in whole red blood cells, using parasite LDH activity as an index of growth. Test compounds present at 2uM.
Another assay deals with HepG2. Briefly: GSK_TCMDC: Percent inhibition of human HepG2 cell line. Test compounds present at 10uM.

For the compound `CN1CCC(Oc2ccc(CN3CC[C@H](NC(=O)c4ccc(Cl)c(Cl)c4)C3)cc2Cl)C1.O=C(O)C(F)(F)F` (stereo partly drawn), the values for the Inhibition with Plasmodium falciparum [1], with Plasmodium falciparum [2] and with HepG2 were 100%, 78% and 68%, respectively.
In the same order, the values of `O=C(O)C(F)(F)F.Oc1ccc(CCCNc2nc(NCc3cccc4ccccc34)nc(N3CCNCC3)n2)cc1` are 100%, 4% and 9%.
In the same order, the values of `COc1ccc(-c2onc(C(F)(F)F)c2-c2ccc(Br)cc2)c(O)c1` are 99%, 77% and 7%.
In the same order, the values of `O=C(Nc1ccc(-c2nc3ccccc3[nH]2)cc1)C1CCCN(CC2CC2)C1` (stereo not drawn) are 89%, 8% and 6%.
With `O=C(Nc1cccc(N2CCC(NCc3cnn(-c4cccc(F)c4)c3)CC2)c1)c1ccncc1`, the Inhibition in the assay with Plasmodium falciparum [1] worked out at 84%; in the assay with Plasmodium falciparum [2] it was 40%; in the assay with HepG2, 50%.
With `Cc1cc(N[C@@H](Cc2ccccc2)C(=O)NCCOc2ccccc2)nc(NCCc2cccs2)n1.O=C(O)C(F)(F)F`, the figures for the Inhibition with Plasmodium falciparum [1], in the assay on Plasmodium falciparum [2] and in the assay on HepG2 were 95%, 32% and 8%, respectively.
As to `COc1ccc2nccc([C@@H](O)CN3CCC(NC(=O)C(c4cccs4)N4CCN(c5ccc(F)cc5)CC4)CC3)c2c1` (stereo partly drawn), the Inhibition in the assay on Plasmodium falciparum [1] worked out at 97%; with Plasmodium falciparum [2] it was 45%; in the assay on HepG2, 9%.
In the same order, the values of `COc1cc(C(F)(F)F)cc2[nH]c(CNCCCNc3nc4ccccc4[nH]3)cc12` are 100%, 2% and 59%.
The matching figures for `Fc1cccc(COc2ccc(Nc3ncnc4sc(C#CCNC5CCCC5)cc34)cc2Cl)c1`: 100%, 78% and 3%.
Take `O=C(Cc1ccccc1)NC(Nc1ccc([N+](=O)[O-])cc1)C(Cl)(Cl)Cl` (stereo not drawn): the Inhibition with Plasmodium falciparum [1] turned out to be 99%; in the assay on Plasmodium falciparum [2] it was 100%; in the assay on HepG2, 21%.
`COc1ccccc1NC(=O)Nc1ccc(-c2ccc(-c3nc4cc(C(F)(F)F)ccc4[nH]3)cc2)cc1`: the Inhibition worked out at 100% in the assay on Plasmodium falciparum [1], 61% with Plasmodium falciparum [2] and 52% with HepG2.
As to `COc1ccccc1C(=O)Nc1ccc(Nc2nc(C)cc(N3CCOCC3)n2)cc1`, the Inhibition in the assay on Plasmodium falciparum [1] is listed as 98%; in the assay on Plasmodium falciparum [2] it was 22%; with HepG2, 28%.
In the same order, the values of `Cc1ccc(NC(=O)c2ccc(CN3CCCN(CC4CCCCC4)CC3)cc2)cc1.O=C(O)C(F)(F)F` are 93%, 42% and 41%.
On to `O=C(NC1CCN(Cc2ccccc2O)C1)c1cccc(C(F)(F)F)c1.O=C(O)C(F)(F)F` (stereo not drawn), for which the Inhibition came to 98% in the assay on Plasmodium falciparum [1], 62% in the assay with Plasmodium falciparum [2] and 0% with HepG2.
In the same order, the values of `COc1ccccc1-c1nc2nc(N)nc(N)c2nc1-c1ccccc1OC` are 84%, 1% and 27%.
Turning to `O=C(O)C(F)(F)F.Oc1ccc(CCNc2nc(NCc3ccccc3-c3ccc(C(F)(F)F)cc3)nc(NC3CCNCC3)n2)cc1`, the Inhibition in the assay with Plasmodium falciparum [1] is reported as 97%; in the assay on Plasmodium falciparum [2] it was 2%; in the assay on HepG2, 12%.
In the same order, the values of `O=C(NCCCN1CCC(NC(=O)c2ccc(-c3cccnc3)cc2)CC1)c1ccc(Cl)c(Cl)c1.O=C(O)C(F)(F)F` are 94%, 23% and 17%.
The matching figures for `CCN(CC)CCCC(C)N=c1cc(C=Cc2ccc([N+](=O)[O-])cc2)[nH]c2ccc(OC)cc12` (stereo not drawn): 100%, 100% and 37%.
In the case of `O=C(O)C(F)(F)F.Oc1ccc(CN2CCC(NCc3cccc(C(F)(F)F)c3)CC2)cc1`, the Inhibition was found to be 100% in the assay on Plasmodium falciparum [1], 64% in the assay on Plasmodium falciparum [2] and 10% in the assay on HepG2.
On to `CCc1cc(Br)c2c(c1)C(NCCCNc1cc(=O)c3ccccc3[nH]1)CCN2` (stereo not drawn), for which the Inhibition was found to be 94% in the assay with Plasmodium falciparum [1], 20% in the assay on Plasmodium falciparum [2] and 13% with HepG2.
In the same order, the values of `O=C(NC(=S)NCc1ccncc1)c1ccccc1` are 94%, 0% and 0%.
Take `Br.CC(CON1C(N)=NC(N)=NC1(C)C)Cc1ccc(Cl)cc1Cl` (stereo not drawn): the results for the Inhibition with Plasmodium falciparum [1], with Plasmodium falciparum [2] and in the assay on HepG2 were 92%, 97% and 61%, respectively.
As to `CC(C)CNC(=O)c1cncc(-c2ccc(CNC3Cc4ccccc4C3)cc2)c1.O=C(O)C(F)(F)F`, the Inhibition with Plasmodium falciparum [1] came out at 99%; with Plasmodium falciparum [2], 37%; with HepG2, 5%.
On to `CCn1cc(C(=O)O)c(=O)c2cc(F)c(N3CCN(S(=O)(=O)c4ccc(N)cc4)CC3)cc21`, for which the figures for the Inhibition in the assay with Plasmodium falciparum [1], with Plasmodium falciparum [2] and with HepG2 were 90%, 79% and 0%, respectively.
In the same order, the values of `O=C(n1c(-c2cc3ccccc3n2C(=O)C(F)(F)F)cc2ccccc21)C(F)(F)F` are 94%, 80% and 30%.
Consider `CC(C)CCNc1nc(NCCCc2ccccc2)c2cc(O)ccc2n1`, for which the Inhibition in the assay with Plasmodium falciparum [1] is recorded as 100%; with Plasmodium falciparum [2] it was 95%; in the assay on HepG2 it was 14%.
In the same order, the values of `CSc1ccc(CN2CCC(NC(=O)c3ccc(-c4ccc(N(C)C)cc4)s3)CC2)cc1.O=C(O)C(F)(F)F` are 86%, 26% and 30%.
As for `CCc1cn(C)c2c(N3CCCC3=O)cc(C(=O)N[C@@H](Cc3ccccc3)[C@H](O)CNCc3cccc(OC)c3)cc12`, the Inhibition in the assay with Plasmodium falciparum [1] is reported as 96%; with Plasmodium falciparum [2], 97%; in the assay with HepG2, 7%.
Regarding `CCOc1cc(C)ccc1C1CCN(CCCCNC(=O)c2cccc(-c3ccc(C(F)(F)F)cc3)c2)CC1`, the Inhibition in the assay on Plasmodium falciparum [1] turned out to be 99%; in the assay on Plasmodium falciparum [2], 55%; with HepG2, 39%.
The matching figures for `CCOc1cc(C(=O)N[C@@H](Cc2ccccc2)[C@H](O)CNCc2cc(OC)cc(OC)c2)cc(N2CCCCS2(=O)=O)c1.Cl`: 100%, 98% and 0%.
The matching figures for `CN1CCC(Oc2ccc(CN3CC[C@H](NC(=O)c4ccc(F)c(F)c4)C3)c3ccccc23)C1.O=C(O)C(F)(F)F` (stereo partly drawn): 91%, 27% and 20%.
In the same order, the values of `CCN1CCC(N(Cc2ccc(-c3ccc(C(F)(F)F)cc3)cc2)C(=O)Cn2c(CCc3cccc(F)c3F)cc(=O)c3c2CCC3)CC1.O=C(O)C(O)C(O)C(=O)O` are 89%, 85% and 49%.
As for `COc1ccc2nccc(N3CCC(CCNCc4cc5c(cn4)OCCO5)CC3)c2c1.Cl`, the values for the Inhibition with Plasmodium falciparum [1], with Plasmodium falciparum [2] and in the assay on HepG2 were 100%, 99% and 26%, respectively.
In the case of `NCc1cccc(-c2ccc(CNC3CCN(Cc4ccccc4)CC3)cc2)c1.O=C(O)C(F)(F)F`, the Inhibition was found to be 95% in the assay with Plasmodium falciparum [1], 3% with Plasmodium falciparum [2] and 2% in the assay on HepG2.
With `c1ccc(-c2n[nH]cc2Nc2ccnc3ccccc23)nc1`, the values for the Inhibition in the assay on Plasmodium falciparum [1], in the assay on Plasmodium falciparum [2] and in the assay on HepG2 were 100%, 98% and 36%, respectively.
The matching figures for `FC(F)(F)c1ccc(-c2cncc(-c3ccc(C(F)(F)F)cc3)n2)cc1`: 98%, 97% and 9%.
In the same order, the values of `COc1cc(Nc2nccc(N3CCC(NC(=O)c4cccc(NC(C)=O)c4)C3)n2)cc(OC)c1OC` (stereo not drawn) are 98%, 68% and 9%.
In the same order, the values of `Nc1ncc(-c2cc3ccccc3o2)c(N)n1` are 81%, 2% and 0%.
In the case of `Cl.N#Cc1ccc2c(c1)CCN(CCC1CCC(NC(=O)c3ccc(-c4ccccc4)s3)CC1)CC2` (stereo not drawn), the Inhibition in the assay with Plasmodium falciparum [1] came out at 99%; with Plasmodium falciparum [2] it was 36%; in the assay with HepG2 it was 6%.
In the same order, the values of `Cc1cc(C)cc(N2C(N)=NC(N)=NC2(C)C)c1.Cl` are 93%, 6% and 58%.
The matching figures for `O=C(c1ccc(F)c2ccccc12)N1CCc2cc3nccc(N4CCN5CCC[C@H]5C4)c3cc21`: 90%, 54% and 0%.
In the case of `Cc1ccc(Nc2nc(NN=Cc3ccc(-c4ccc([N+](=O)[O-])cc4)o3)nc(N3CCOCC3)n2)cc1Cl`, the Inhibition in the assay on Plasmodium falciparum [1] was determined as 95%; in the assay on Plasmodium falciparum [2], 47%; in the assay on HepG2, 12%.
Consider `O=C(Cc1c[nH]cn1)Nc1ccc(-c2ccc(-c3nc4cc(F)ccc4[nH]3)cc2)cc1`, for which the values for the Inhibition with Plasmodium falciparum [1], in the assay on Plasmodium falciparum [2] and in the assay with HepG2 were 100%, 91% and 39%, respectively.
In the same order, the values of `COc1ccc(Cl)cc1N1CCN(CCCNC(=O)c2ccc(-c3nc4cc(Cl)c(C)cc4[nH]3)c(F)c2)CC1` are 99%, 91% and 0%.
In the same order, the values of `Cc1cccc2nc(-c3cccc(-c4cccc(C(=O)NCc5nccn5C)c4)c3)[nH]c12` are 99%, 50% and 22%.
The matching figures for `Br.Cc1cccc2c(CON3C(N)=NC(N)=NC3(C)C)cccc12`: 94%, 94% and 64%.
As to `O=C(NCCNc1ccnc(NCc2ccc(F)cc2)n1)c1cc2ccccc2s1`, the figures for the Inhibition in the assay with Plasmodium falciparum [1], in the assay with Plasmodium falciparum [2] and with HepG2 were 99%, 17% and 6%, respectively.
The matching figures for `O=C(O)C(F)(F)F.c1ccc(CNCc2cccc(-c3ccc(-c4nc5ccccc5[nH]4)s3)c2)cc1`: 95%, 63% and 8%.
Turning to `Cl.NC1=NC(CCc2ccccc2)N(c2ccc(Cl)cc2)C(N)=N1` (stereo not drawn), the Inhibition in the assay on Plasmodium falciparum [1] was determined as 94%; in the assay with Plasmodium falciparum [2], 20%; in the assay on HepG2 it was 2%.
The matching figures for `CN1CCN(CC(=O)Nc2ccc(-c3ccc(-c4nc5ccccc5[nH]4)cc3)cc2)CC1`: 98%, 80% and 18%.
In the same order, the values of `CN(C)Cc1ccc(-c2ccc3ccnc(N)c3c2)cc1` are 100%, 100% and 20%.
In the same order, the values of `CN(Cc1cc(C(F)(F)F)cc(C(F)(F)F)c1)C(=O)C(Cc1ccc(F)cc1)C1CCCNC1` (stereo not drawn) are 96%, 89% and 10%.
As to `Cc1cccc2nc(-c3cccc(-c4cccc(NC(=O)c5ccoc5)c4)c3)[nH]c12`, the Inhibition was found to be 99% with Plasmodium falciparum [1], 71% in the assay with Plasmodium falciparum [2] and 19% with HepG2.
The matching figures for `Clc1cccc(CNc2nc(NCCc3c[nH]cn3)nc(NC3CCCCC3)n2)c1`: 98%, 0% and 17%.
In the same order, the values of `Cn1cnc(CCNC(=O)c2ccc(-c3cccc(-c4nc5ccccc5[nH]4)c3)cc2)c1` are 93%, 14% and 1%.
In the same order, the values of `O=C(c1ccc([N+](=O)[O-])o1)N1CCN(c2nc3c(F)cc(F)cc3s2)CC1` are 93%, 86% and 0%.
Regarding `CCN(CCCN1CCCCC1)c1cc(C)nc(Nc2cccc(C(F)(F)F)c2C)n1.O=C(O)C(F)(F)F`, the Inhibition worked out at 99% in the assay on Plasmodium falciparum [1], 37% with Plasmodium falciparum [2] and 57% with HepG2.
In the same order, the values of `O=C(/C=C/c1ccc(-c2nc3ccc(Cl)cc3[nH]2)cc1)NCc1cccc(F)c1` are 99%, 68% and 1%.
For the compound `CN1CCCN(Cc2ccc(-c3cccc(NC(=O)c4ccc(Cl)cc4)c3)cc2)CC1.O=C(O)C(F)(F)F`, the Inhibition in the assay on Plasmodium falciparum [1] is reported as 98%; in the assay on Plasmodium falciparum [2], 50%; in the assay on HepG2, 34%.
On to `CC(C)(C(=O)Nc1ccc(C2CCC(NCC3CC3)CC2)c(Cl)c1)c1ccc(C(F)(F)F)cc1` (stereo not drawn), for which the Inhibition came out at 97% with Plasmodium falciparum [1], 18% with Plasmodium falciparum [2] and 64% in the assay on HepG2.
For `O=C(O)C(F)(F)F.O=S(=O)(NCCN1CCCC1)c1ccc(-c2ccccc2CNC2Cc3ccccc3C2)cc1`, the Inhibition in the assay with Plasmodium falciparum [1] is 95%; in the assay on Plasmodium falciparum [2], 67%; in the assay on HepG2, 19%.
